The record followed here is PubChem BioAssay AID624331 (National Center for Advancing Translational Sciences (NCATS), 2012).

Records with an inconclusive call do not appear. Unmarked numbers belong to inactive results. Active and inactive are the calls of the source. The call rests on the fitted dose curve; in most records, active means well fitted activation curve with a large enough effect; inconclusive means small, poorly fitted or top-dose-only effect; inactive means no such curve, though single readings can be large or run the other way.
Potency means the concentration at half of the fitted maximal effect.

The assay in a line: qHTS assay for re-activators of p53 using a Luc reporter: Hit Validation with no p53 Expressed. On activity change, positive = activation: 0% is about no effect. As to conditions: p53-null cells, luciferase reporter counter-screen; series mostly up to 46.1 µM; activity change, positive = activation: at the top concentration. Put shortly:
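Without p53 expression, cells (1000/well, Opti-MEM + 10% FBS) were exposed 24 h at 37 deg C to compounds in a 1:5 series from 10 mM stock (top 46.1 µM in well). Luminescent signal read 10 min after Amplite addition; actives flag unspecific activation.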
As for `CCOc1ccc(N2C(=O)c3ccccc3NC2(C)CC)cc1` (centres undefined), the “activity change, positive = activation” value was 59.9%.
Consider `COc1ccc(/C(O)=C2/C(=O)C(=O)N(CCN3CCOCC3)C2c2ccccn2)cc1` (centres undefined), for which the “activity change, positive = activation” value is -41.2%.
Consider `Oc1cccc2c(NC(=S)Nc3ccc(OC(F)F)cc3)cccc12`, for which the “activity change, positive = activation” value was -10.6%.
As for `O=C(COC(=O)c1ccc(-c2nnc(-c3ccccc3)o2)cc1)c1ccccc1`, the Potency was 0.146 µM (active).
Turning to `O=C(Oc1ccccc1/C=C\C(=O)c1cc2ccccc2o1)c1cccc(F)c1`, the “activity change, positive = activation” value is 4.1%.
Take `O=C(N/N=C/c1cn(-c2ccccc2)nc1-c1cc2ccccc2o1)c1ccccc1Br`: the “activity change, positive = activation” value was 41.5%.
Turning to `O=C(O)C1C2C=CC(C2)C1C(=O)Nc1ccccc1Br` (centres undefined), the “activity change, positive = activation” value was -31.3%.
For the molecule `Fc1ccccc1/C=C/c1ccc2ccccc2n1`, the “activity change, positive = activation” value was -10.9%.
Take `Cc1cc2nc(-c3ccc(SCC(=O)Nc4ccc(S(=O)(=O)NC5CC5)cc4)nc3)[nH]c2cc1C`: the “activity change, positive = activation” value was 29.4%.
Same read-out and setting: the value for `Cc1ccc(C(=O)N/N=C2\CCc3ccccc32)c(C)c1` was -37.4%; that for `Cc1noc(C)c1COc1ccc(C(=O)NCCOc2ccccc2)cc1` was 10.3%; that for `COc1cc(C(=S)N2CCOCC2)ccc1OC(=O)c1ccccc1C` was 29.9%.
The same measure, in the same setting: as for `C=CCSC1=N/C(=C\c2cc(OCC)c(OC(C)=O)c([N+](=O)[O-])c2)C(=O)S1`, the figure is -60.9%.
The same measure, in the same setting: as for `CNc1nnc(SCC(=O)c2cc(C)n(C3CC3)c2C)s1`, the figure is -24.5%; as for `CCN(CC)CCN1C(=O)C(=O)/C(=C(/O)c2cnn(-c3ccccc3)c2C)C1c1ccc(C)o1` (centres undefined), 24.6%; as for `CCc1ccc2c(CN(CC)Cc3nc4ccccc4c(=O)[nH]3)cc(=O)oc2c1`, 39.4%.
Turning to `Cc1cc(C(=O)N2CCN(c3ccccc3Cl)CC2)c(C)o1`, the “activity change, positive = activation” value was 12.6%.
On to `Cc1ccc(-c2nnc(SCc3ccccc3F)o2)cc1`, for which the “activity change, positive = activation” value was 36.2%.
With `O=[N+]([O-])c1cc(C(F)(F)F)ccc1NCCc1c[nH]c2ccccc12`, the “activity change, positive = activation” value was -38.7%.
For the molecule `Clc1ccc(-c2nnc(SCc3ccon3)o2)c(Cl)c1`, the Potency is 1.84 µM (active).
With `CC(OC(=O)c1cnccn1)C(=O)Nc1nc(-c2cccc([N+](=O)[O-])c2)cs1` (centres undefined), the “activity change, positive = activation” value was -31.6%.
Take `CC(C)OC(=O)CCCCCN1C(=O)CSC1=S`: the “activity change, positive = activation” value is -21.6%.
In the case of `CCCN(C(=O)c1cccc(S(=O)(=O)N2CCCc3ccccc32)c1)C1CCS(=O)(=O)C1` (centres undefined), the “activity change, positive = activation” value was -22.7%.
Same read-out and setting: the value for `CC(C)/C=C1\CC/C(=C\c2ccc(N(C)C)cc2)C1=O` was 14.4%.
The same measure, in the same setting: as for `Cc1nc(NC(=O)C2CC3CCCC(C2)C3=O)sc1C` (centres undefined), the figure is 18.7%.
On to `O=C(Nc1nnc(-c2cccs2)o1)c1cccc(C(F)(F)F)c1`, for which the “activity change, positive = activation” value was -41.9%.
For `Cc1ccc2cc3cc(C(=O)N4CCCCCC4)oc3nc2c1`, the “activity change, positive = activation” value is 47.8%.
With `COC(=O)C1=C(C(=O)c2ccccc2)C(c2ccc(OC)c(OC)c2)Nc2nnnn21` (centres undefined), the “activity change, positive = activation” value is -13.2%.
As for `CCOc1ccc(N/C=C/C(=O)c2ccccc2)c([N+](=O)[O-])c1`, the “activity change, positive = activation” value was -51.8%.
Consider `O=C(CCN1C(=O)/C(=C/c2ccccc2Cl)SC1=S)N1CCOCC1`, for which the “activity change, positive = activation” value is -4.6%.
On to `O=C(Nc1ccc(N2CCCCCC2)cc1)c1ccc[nH]1`, for which the Potency was 1.84 µM (active).
With `Cc1cc(C)c2nc(NNC(=O)c3ccc(S(=O)(=O)N4CCCC(C)C4)cc3)sc2c1` (centres undefined), the “activity change, positive = activation” value is 0.359%.
For `COc1ccc([N+](=O)[O-])cc1NC(=O)CSCc1ccc(Br)cc1`, the “activity change, positive = activation” value was -9.05%.
On the same count and under the same terms, as for `COc1cccc(NC(=O)c2ocnc2C)c1`, the figure is -8.41%; as for `O=C(NC(=S)NCCc1ccccc1)C1CCCCC1`, -17%.
On the same count and under the same terms, the value for `CCCCCc1nnc(NC(=O)C2CCCO2)s1` (centres undefined) was -9.05%.
Turning to `CC1CCCC(C)N1C(=O)CSc1nnc(-c2cccs2)o1` (centres undefined), the “activity change, positive = activation” value was 52.8%.
On to `C/C(=N\NS(=O)(=O)c1ccc(Cl)cc1)c1ccc(NC(=O)c2ccco2)cc1`, for which the “activity change, positive = activation” value was -9.33%.
Same read-out and setting: as for `CCc1ccc(C(=O)Nc2nc3ccccc3[nH]2)cc1`, the figure is -79.2%.
